According to PubChem BioAssay AID1159580 (chemical genetic matrix, 2015):
About 2,000 (36%) of roughly 5,500 compounds were called active. Roughly 18% stayed inconclusive and do not appear here. Cut-off read from the data, not from the text of the source: active = normalized growth mostly below about 0.91 (no sharp cut-off); inconclusive = no clear call, values can overlap the other calls; inactive = mostly above about 0.92. Some of the results follow.

Assay: chemical genetic growth profiling, strain panel (AID 1159580);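 note: tested at 20 µM; growth read once vehicle control cultures reached saturation at 30 °C; 1 = growth at the plate median or of vehicle wells; lower values mean less growth of the strain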
Conditions: growth OD

Measured: normalized growth

CC(C)c1c(O)ccc2c1CCC1C(C)(C)CCC[C@]21C (some centres not stated)
active: S. cerevisiae deletion strains, locus YJR066W, strain TOR1, hits give low values 0.709 | S. cerevisiae deletion strains, locus YKL009W, strain mrt4, hits give low values 0.822 | S. cerevisiae deletion strains, locus YKL085W, strain MDH1 (second series), hits give low values 0.358 | S. cerevisiae deletion strains, locus YKL085W, strain MDH1, hits give low values 0.358 | S. cerevisiae deletion strains, locus YKL160W, strain elf1, hits give low values 0.729 | S. cerevisiae deletion strains, locus YKL190W, strain CNB1, hits give low values 0.0594 | S. cerevisiae deletion strains, locus YKR001C, strain vps1, hits give low values 0.0785 | S. cerevisiae deletion strains, locus YKR091W, strain srl3, hits give low values 0.78 | S. cerevisiae deletion strains, locus YLL001W, strain dnm1, hits give low values 0.819 | S. cerevisiae deletion strains, locus YLL026W, hits give low values 0.263 | S. cerevisiae deletion strains, locus YLL041C, strain sdh2, hits give low values 0.55 | S. cerevisiae deletion strains, locus YLR027C, strain aat2, hits give low values 0.254 | S. cerevisiae deletion strains, locus YLR039C, strain RIC1, hits give low values 0.127 | S. cerevisiae deletion strains, locus YLR058C, strain SHM2, hits give low values 0.104 | S. cerevisiae deletion strains, locus YLR102C, strain apc9, hits give low values 0.214 | S. cerevisiae deletion strains, locus YLR113W, strain HOG1, hits give low values 0.3 | S. cerevisiae deletion strains, locus YLR221C, strain rsa3, hits give low values 0.337 | S. cerevisiae deletion strains, locus YLR258W, strain gsy2, hits give low values 0.343 | S. cerevisiae deletion strains, locus YLR262C, strain YPT6 (second series), hits give low values 0.146 | S. cerevisiae deletion strains, locus YLR268W, strain sec22, hits give low values 0.191 | S. cerevisiae deletion strains, locus YLR320W, strain mms22, hits give low values 0.22 | S. cerevisiae deletion strains, locus YLR342W, strain FKS1 (second series), hits give low values 0.139 | S. cerevisiae deletion strains, locus YLR342W, strain FKS1, hits give low values 0.43 | S. cerevisiae deletion strains, locus YLR371W, strain rom2, hits give low values 0.186 | S. cerevisiae deletion strains, locus YLR418C, strain cdc73, hits give low values 0.125 | S. cerevisiae deletion strains, locus YML016C, strain PPZ1, hits give low values 0.438 | S. cerevisiae deletion strains, locus YML032C, strain rad52, hits give low values 0.315 | S. cerevisiae deletion strains, locus YML120C, strain ndi1, hits give low values 0.235 | S. cerevisiae deletion strains, locus YML124C, strain tub3, hits give low values 0.241 | S. cerevisiae deletion strains, locus YMR078C, strain ctf18, hits give low values 0.211 | S. cerevisiae deletion strains, locus YMR129W, hits give low values 0.692 | S. cerevisiae deletion strains, locus YMR205C, strain PFK2, hits give low values 0.305 | S. cerevisiae deletion strains, locus YMR223W, strain ubp8, hits give low values 0.21 | S. cerevisiae deletion strains, locus YMR307W, strain GAS1, hits give low values 0.179 | S. cerevisiae deletion strains, locus YNL067W, strain RPL9B, hits give low values 0.279 | S. cerevisiae deletion strains, locus YNL071W, strain lat1, hits give low values 0.13 | S. cerevisiae deletion strains, locus YNL128W, strain TEP1, hits give low values 0.205 | S. cerevisiae deletion strains, locus YNL183C, strain NPR1, hits give low values 0.627 | S. cerevisiae deletion strains, locus YNL209W, strain ssb2, hits give low values 0.689 | S. cerevisiae deletion strains, locus YNL233W, strain BNI4, hits give low values 0.0951 | S. cerevisiae deletion strains, locus YNL250W, strain rad50, hits give low values 0.786 | S. cerevisiae deletion strains, locus YNL271C, strain bni1, hits give low values 0.74 | S. cerevisiae deletion strains, locus YNL298W, strain CLA4, hits give low values 0.636 | S. cerevisiae deletion strains, locus YNL307C, strain MCK1, hits give low values 0.0705 | S. cerevisiae deletion strains, locus YNL322C, strain KRE1, hits give low values 0.0898 | S. cerevisiae deletion strains, locus YNR052C, strain pop2, hits give low values 0.313 | S. cerevisiae deletion strains, locus YOL006C, strain TOP1, hits give low values 0.227 | S. cerevisiae deletion strains, locus YOL147C, strain pex11, hits give low values 0.131 | S. cerevisiae deletion strains, locus YOR001W, strain rrp6, hits give low values 0.556 | S. cerevisiae deletion strains, locus YOR061W, strain CKA2, hits give low values 0.173 | S. cerevisiae deletion strains, locus YOR069W, strain VPS5, hits give low values 0.372 | S. cerevisiae deletion strains, locus YOR070C, strain gyp1, hits give low values 0.157 | S. cerevisiae deletion strains, locus YOR080W, strain dia2, hits give low values 0.685 | S. cerevisiae deletion strains, locus YOR083W, strain WHI5, hits give low values 0.424 | S. cerevisiae deletion strains, locus YOR106W, strain vam3, hits give low values 0.274 | S. cerevisiae deletion strains, locus YOR136W, strain idh2, hits give low values 0.287 | S. cerevisiae deletion strains, locus YOR144C, strain elg1, hits give low values 0.295 | S. cerevisiae deletion strains, locus YOR184W, strain ser1, hits give low values 0.134 | S. cerevisiae deletion strains, locus YOR231W, strain MKK1, hits give low values 0.366 | S. cerevisiae deletion strains, locus YOR265W, strain rbl2, hits give low values 0.31 | S. cerevisiae deletion strains, locus YOR270C, strain vph1, hits give low values 0.632 | S. cerevisiae deletion strains, locus YOR290C, strain snf2, hits give low values 0.712 | S. cerevisiae deletion strains, locus YOR316C, strain cot1, hits give low values 0.263 | S. cerevisiae deletion strains, locus YPL051W, strain arl3, hits give low values 0.322 | S. cerevisiae deletion strains, locus YPL106C, strain sse1, hits give low values 0.815 | S. cerevisiae deletion strains, locus YPL240C, strain hsp82, hits give low values 0.29 | S. cerevisiae deletion strains, locus YPL241C, strain CIN2, hits give low values 0.166 | S. cerevisiae deletion strains, locus YPL256C, strain CLN2, hits give low values 0.521 | S. cerevisiae deletion strains, locus YPR119W, strain clb2, hits give low values 0.187 | S. cerevisiae deletion strains, locus YPR163C, strain tif3, hits give low values 0.187 | S. cerevisiae deletion strains, locus YPR167C, strain met16, hits give low values 0.139 | S. cerevisiae deletion strains, strain wtn01, hits give low values 0.132 | S. cerevisiae strains, strain wild type, hits give low values 0.0726
inactive: S. cerevisiae deletion strains, locus YKL068W, hits give low values 1.03 | S. cerevisiae deletion strains, locus YKR026C, strain gcn3, hits give low values 0.993 | S. cerevisiae deletion strains, locus YLR357W, strain rsc2, hits give low values 1.14 | S. cerevisiae deletion strains, locus YLR370C, strain arc18, hits give low values 1.06 | S. cerevisiae deletion strains, locus YLR384C, strain iki3, hits give low values 1.01 | S. cerevisiae deletion strains, locus YMR058W, strain fet3, hits give low values 0.968 | S. cerevisiae deletion strains, locus YMR125W, strain sto1, hits give low values 0.928 | S. cerevisiae deletion strains, locus YMR231W, strain pep5, hits give low values 0.93 | S. cerevisiae deletion strains, locus YNL248C, strain rpa49, hits give low values 0.989 | S. cerevisiae deletion strains, locus YNL322C, strain KRE1 (second series), hits give low values 1.03 | S. cerevisiae deletion strains, locus YNR049C, strain mso1, hits give low values 0.994 | S. cerevisiae deletion strains, locus YOL012C, strain htz1 0.469 | S. cerevisiae deletion strains, locus YPL078C, strain atp4, hits give low values 0.925 | S. cerevisiae deletion strains, locus YPR141C, strain kar3, hits give low values 1.01
